Paper PMC7862700, “An all-to-all approach to the identification of sequence-specific readers for epigenetic DNA modifications on cytosine”

How the values were obtained:
Assay in all cases: DAPPL (digital affinity profiling via proximity ligation, sequencing); 10 mM Tris-HCl pH 7.5, 50 mM NaCl, 1 mM DTT, 4% glycerol, room temperature, 30 min; GST-TFs on glutathione beads, 16-mer random dsDNA library, 0.1% formaldehyde crosslink after washing; high values mean tight binding
Conditions in all cases: protein: recombinant; tags: N-terminal GST; dsDNA, one strand shown
FLI1 = target: T1, FLI1 (Homo sapiens, UniProt Q01543 1-452)
T1 sequence: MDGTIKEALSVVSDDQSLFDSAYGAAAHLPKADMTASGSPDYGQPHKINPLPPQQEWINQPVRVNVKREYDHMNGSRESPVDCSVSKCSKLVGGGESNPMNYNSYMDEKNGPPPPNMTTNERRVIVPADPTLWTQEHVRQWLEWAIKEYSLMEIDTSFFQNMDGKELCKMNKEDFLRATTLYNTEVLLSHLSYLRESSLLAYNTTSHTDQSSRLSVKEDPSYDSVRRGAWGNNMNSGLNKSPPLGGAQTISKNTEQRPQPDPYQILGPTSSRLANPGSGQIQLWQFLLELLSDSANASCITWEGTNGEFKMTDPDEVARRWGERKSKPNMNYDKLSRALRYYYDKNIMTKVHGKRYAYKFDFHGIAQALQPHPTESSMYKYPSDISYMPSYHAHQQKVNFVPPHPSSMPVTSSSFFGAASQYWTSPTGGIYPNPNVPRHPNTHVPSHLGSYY
Procedure, shortened: (§1)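 Sequencing on an Illumina NextSeq500 followed washing, crosslinking with 0.1% formaldehyde, proximity ligation (BsaI/T4 ligase, 1 h, 37 °C) and PCR amplification of pools that had been incubated for 30 min at room temperature with 200 nmole of a random double-stranded 16-mer DNA library in Tris/NaCl/DTT/glycerol buffer. Each pool held DNA-barcoded human transcription factors, expressed in yeast as GST fusions and captured on glutathione beads, plus a tag-only sample. Binding signal is a hexamer's read frequency for a factor divided by its frequency in the tag-only sample.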

ELK1 = target: T2, ELK1 (Homo sapiens, UniProt P19419 1-428)
T2 sequence: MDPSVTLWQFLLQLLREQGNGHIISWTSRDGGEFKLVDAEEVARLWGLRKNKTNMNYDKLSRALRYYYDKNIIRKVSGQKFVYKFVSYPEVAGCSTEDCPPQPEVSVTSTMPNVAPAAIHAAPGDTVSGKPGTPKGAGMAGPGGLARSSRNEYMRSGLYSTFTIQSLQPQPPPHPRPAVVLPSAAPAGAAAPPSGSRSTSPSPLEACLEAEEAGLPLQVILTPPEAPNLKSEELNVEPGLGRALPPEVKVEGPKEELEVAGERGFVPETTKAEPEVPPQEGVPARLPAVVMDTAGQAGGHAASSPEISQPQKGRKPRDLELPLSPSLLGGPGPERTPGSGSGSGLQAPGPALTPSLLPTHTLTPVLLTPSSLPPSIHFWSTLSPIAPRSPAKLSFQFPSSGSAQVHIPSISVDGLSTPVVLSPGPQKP
Procedure, shortened: as §1

GABPA = target: T3, GABPA (Homo sapiens, UniProt Q06546 1-454)
T3 sequence: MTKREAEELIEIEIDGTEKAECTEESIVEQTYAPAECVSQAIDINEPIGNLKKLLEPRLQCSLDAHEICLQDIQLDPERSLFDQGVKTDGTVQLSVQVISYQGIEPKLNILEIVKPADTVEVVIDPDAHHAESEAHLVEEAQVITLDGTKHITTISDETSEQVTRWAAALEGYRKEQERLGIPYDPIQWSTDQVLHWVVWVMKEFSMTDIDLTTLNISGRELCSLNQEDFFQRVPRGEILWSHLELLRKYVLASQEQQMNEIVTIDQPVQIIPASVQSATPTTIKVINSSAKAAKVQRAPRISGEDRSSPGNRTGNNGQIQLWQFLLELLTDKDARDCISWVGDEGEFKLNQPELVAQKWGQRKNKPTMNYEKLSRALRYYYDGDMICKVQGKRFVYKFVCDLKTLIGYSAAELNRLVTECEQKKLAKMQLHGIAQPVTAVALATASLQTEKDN
Procedure, shortened: as §1

ERG = target: T4, ERG (Homo sapiens, UniProt P11308 1-479)
T4 sequence: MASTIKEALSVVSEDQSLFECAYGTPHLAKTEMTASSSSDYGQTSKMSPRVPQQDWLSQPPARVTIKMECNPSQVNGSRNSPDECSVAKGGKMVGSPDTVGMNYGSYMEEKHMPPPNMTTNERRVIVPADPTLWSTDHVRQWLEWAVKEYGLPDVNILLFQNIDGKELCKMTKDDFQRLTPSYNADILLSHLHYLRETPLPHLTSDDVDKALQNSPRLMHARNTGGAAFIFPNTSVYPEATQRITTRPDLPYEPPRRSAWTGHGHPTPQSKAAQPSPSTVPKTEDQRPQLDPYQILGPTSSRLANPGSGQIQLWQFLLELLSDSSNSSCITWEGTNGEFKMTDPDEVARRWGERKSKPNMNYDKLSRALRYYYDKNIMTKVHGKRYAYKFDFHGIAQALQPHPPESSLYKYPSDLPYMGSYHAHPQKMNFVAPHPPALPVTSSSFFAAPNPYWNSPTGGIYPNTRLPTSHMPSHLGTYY
Procedure, shortened: as §1

ELF1 = ELF1 (Homo sapiens, UniProt P32519 1-619)
Chain of ELF1 (P32519 whole entry): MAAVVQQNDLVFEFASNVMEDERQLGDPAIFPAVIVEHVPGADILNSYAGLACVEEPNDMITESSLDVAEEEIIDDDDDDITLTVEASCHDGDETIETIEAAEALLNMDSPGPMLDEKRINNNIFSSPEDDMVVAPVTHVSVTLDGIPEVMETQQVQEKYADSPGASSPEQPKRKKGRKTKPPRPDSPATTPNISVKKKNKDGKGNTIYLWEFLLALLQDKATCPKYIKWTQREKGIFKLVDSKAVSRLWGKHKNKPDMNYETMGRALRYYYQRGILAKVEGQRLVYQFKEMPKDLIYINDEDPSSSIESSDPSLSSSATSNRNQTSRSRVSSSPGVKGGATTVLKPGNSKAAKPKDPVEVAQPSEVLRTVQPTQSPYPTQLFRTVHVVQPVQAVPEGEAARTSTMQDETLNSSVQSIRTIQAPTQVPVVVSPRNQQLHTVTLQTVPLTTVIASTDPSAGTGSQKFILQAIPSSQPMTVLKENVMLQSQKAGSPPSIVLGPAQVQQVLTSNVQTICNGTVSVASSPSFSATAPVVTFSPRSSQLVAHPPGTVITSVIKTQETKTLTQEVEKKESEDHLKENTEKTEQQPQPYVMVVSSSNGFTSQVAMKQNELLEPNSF
Procedure, shortened: as §1

EHF = target: T5, EHF (Homo sapiens, UniProt Q9NZC4 1-300)
T5 sequence: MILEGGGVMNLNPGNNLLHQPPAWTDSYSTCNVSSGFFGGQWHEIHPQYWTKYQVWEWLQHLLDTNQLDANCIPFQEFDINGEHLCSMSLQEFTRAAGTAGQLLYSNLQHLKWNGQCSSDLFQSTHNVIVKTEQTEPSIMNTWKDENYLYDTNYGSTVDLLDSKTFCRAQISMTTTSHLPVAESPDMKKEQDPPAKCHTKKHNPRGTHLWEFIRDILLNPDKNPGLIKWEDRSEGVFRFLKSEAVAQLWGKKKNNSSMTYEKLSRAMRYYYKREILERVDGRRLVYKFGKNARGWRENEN
Procedure, shortened: as §1

SPI1 = SPI1 (Homo sapiens, UniProt P17947 1-270)
Procedure, shortened: as §1

SPIB = SPIB (Homo sapiens, UniProt Q01892 1-262)
Chain of SPIB (Q01892 whole entry): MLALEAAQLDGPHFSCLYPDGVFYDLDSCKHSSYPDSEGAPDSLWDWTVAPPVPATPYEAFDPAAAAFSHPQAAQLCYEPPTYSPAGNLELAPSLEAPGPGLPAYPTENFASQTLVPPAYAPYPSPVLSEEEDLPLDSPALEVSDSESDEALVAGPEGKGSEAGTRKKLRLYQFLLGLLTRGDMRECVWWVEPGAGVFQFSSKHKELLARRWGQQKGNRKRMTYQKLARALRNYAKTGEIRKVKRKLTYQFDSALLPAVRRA
Procedure, shortened: as §1

ELK3 = target: T6, ELK3 (Homo sapiens, UniProt P41970 1-407)
T6 sequence: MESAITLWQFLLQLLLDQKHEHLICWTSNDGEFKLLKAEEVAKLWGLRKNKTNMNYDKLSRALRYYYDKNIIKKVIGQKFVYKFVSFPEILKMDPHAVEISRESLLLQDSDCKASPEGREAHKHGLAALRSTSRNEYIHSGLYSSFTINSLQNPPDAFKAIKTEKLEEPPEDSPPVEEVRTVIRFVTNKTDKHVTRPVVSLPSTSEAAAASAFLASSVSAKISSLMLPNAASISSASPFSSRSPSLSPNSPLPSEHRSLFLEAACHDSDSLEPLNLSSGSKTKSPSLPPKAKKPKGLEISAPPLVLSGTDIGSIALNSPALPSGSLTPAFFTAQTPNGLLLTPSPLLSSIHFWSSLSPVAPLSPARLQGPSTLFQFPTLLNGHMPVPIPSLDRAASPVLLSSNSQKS
Procedure, shortened: as §1

Row | Sequence | binding signal (FLI1) | binding signal (ELK1) | binding signal (GABPA) | binding signal (ERG) | binding signal (ELF1) | binding signal (EHF) | binding signal (SPI1) | binding signal (SPIB) | binding signal (ELK3)
1 | ACACTT | 1.63 fold enrichment (6-mer frequency, TF over GST control) | 1.7 fold enrichment (6-mer frequency, TF over GST control) | 1.53 fold enrichment (6-mer frequency, TF over GST control) | 1.8 fold enrichment (6-mer frequency, TF over GST control) | 1.69 fold enrichment (6-mer frequency, TF over GST control) | 1.66 fold enrichment (6-mer frequency, TF over GST control) | 1.95 fold enrichment (6-mer frequency, TF over GST control) | 1.67 fold enrichment (6-mer frequency, TF over GST control) | 1.74 fold enrichment (6-mer frequency, TF over GST control)
2 | AATCTG | 1.48 fold enrichment (6-mer frequency, TF over GST control) | 1.33 fold enrichment (6-mer frequency, TF over GST control) | 1.49 fold enrichment (6-mer frequency, TF over GST control) | 1.46 fold enrichment (6-mer frequency, TF over GST control) | 1.48 fold enrichment (6-mer frequency, TF over GST control) | 1.31 fold enrichment (6-mer frequency, TF over GST control) | 1.42 fold enrichment (6-mer frequency, TF over GST control) | 1.51 fold enrichment (6-mer frequency, TF over GST control) | 1.34 fold enrichment (6-mer frequency, TF over GST control)
3 | AAGGAT | 1.14 fold enrichment (6-mer frequency, TF over GST control) | 1.19 fold enrichment (6-mer frequency, TF over GST control) | 1.12 fold enrichment (6-mer frequency, TF over GST control) | 1.17 fold enrichment (6-mer frequency, TF over GST control) | 1.22 fold enrichment (6-mer frequency, TF over GST control) | 1.25 fold enrichment (6-mer frequency, TF over GST control) | 1.12 fold enrichment (6-mer frequency, TF over GST control) | 1.19 fold enrichment (6-mer frequency, TF over GST control) | 1.13 fold enrichment (6-mer frequency, TF over GST control)
4 | CAAAAA | 1.14 fold enrichment (6-mer frequency, TF over GST control) | 1.04 fold enrichment (6-mer frequency, TF over GST control) | 1.16 fold enrichment (6-mer frequency, TF over GST control) | 1.07 fold enrichment (6-mer frequency, TF over GST control) | 1.16 fold enrichment (6-mer frequency, TF over GST control) | 1.2 fold enrichment (6-mer frequency, TF over GST control) | 1.32 fold enrichment (6-mer frequency, TF over GST control) | 1.19 fold enrichment (6-mer frequency, TF over GST control) | 1.17 fold enrichment (6-mer frequency, TF over GST control)
5 | AATAAT | 1.23 fold enrichment (6-mer frequency, TF over GST control) | 1.24 fold enrichment (6-mer frequency, TF over GST control) | 1.31 fold enrichment (6-mer frequency, TF over GST control) | 1.33 fold enrichment (6-mer frequency, TF over GST control) | 1.28 fold enrichment (6-mer frequency, TF over GST control) | 1.36 fold enrichment (6-mer frequency, TF over GST control) | 1.24 fold enrichment (6-mer frequency, TF over GST control) | 1.32 fold enrichment (6-mer frequency, TF over GST control) | 1.39 fold enrichment (6-mer frequency, TF over GST control)
6 | TAGTAC | 1.11 fold enrichment (6-mer frequency, TF over GST control) | 1.13 fold enrichment (6-mer frequency, TF over GST control) | 1.22 fold enrichment (6-mer frequency, TF over GST control) | 1.24 fold enrichment (6-mer frequency, TF over GST control) | 1.16 fold enrichment (6-mer frequency, TF over GST control) | 1.08 fold enrichment (6-mer frequency, TF over GST control) | 1.07 fold enrichment (6-mer frequency, TF over GST control) | 1.06 fold enrichment (6-mer frequency, TF over GST control) | 1.12 fold enrichment (6-mer frequency, TF over GST control)
7 | TTAGGG | 1.03 fold enrichment (6-mer frequency, TF over GST control) | 1.14 fold enrichment (6-mer frequency, TF over GST control) | 1.13 fold enrichment (6-mer frequency, TF over GST control) | 1.15 fold enrichment (6-mer frequency, TF over GST control) | 1.11 fold enrichment (6-mer frequency, TF over GST control) | 1.13 fold enrichment (6-mer frequency, TF over GST control) | 1.25 fold enrichment (6-mer frequency, TF over GST control) | 1.17 fold enrichment (6-mer frequency, TF over GST control) | 1.07 fold enrichment (6-mer frequency, TF over GST control)
